The list is not random: actives were taken first. Their share in the collection is about 12%.
PLK1 PBD block: PLK1 (human) polo-box domain binding inhibition; Plk1 PBD binding of FITC phosphopeptide, fluorescence polarization; P53350; Potency, µM, for the others: max response, negative = inhibition, usual class: inhibitors; 2.8% of 360,000 active; note: potency is the fitted concentration of half-maximal effect; series mostly up to about 57 µM; % is set by controls: 0 for no effect and ±100 for the full control effect; nearly all actives have a fitted effect of over 65% in size
BAZ2B inh: BAZ2B (human) inhibition. Q9UIF8. AlphaScreen BAZ2B-H3K14Ac peptide displacement. Potency, µM (highest dose often 114 µM), for the others: top-dose activity change, negative = inhibition, most hits filed as inhibitors. 4.4% of 360,000 active; note: potency is the fitted concentration of half-maximal effect; % is set by controls: 0 for no effect and ±100 for the full control effect; nearly all actives have a fitted effect of over 60% in size
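Complex of BAZ2B and biotin-H3K14Ac (50 nM apiece) forms over 30 min at RT, then faces library compounds up to 110 uM for another 30 min; AlphaScreen beads added, 20 min dark incubation, luminescence read.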
G9a inh: inhibitors of human histone lysine methyltransferase G9a; Q96KQ7; G9a H3K9 monomethylation, AlphaScreen, 2 h; Potency, µM (highest dose often 102 µM), without a hit: top-dose activity, negative = inhibition, hits mostly inhibitors; 8.8% of 350,000 active; note: potency is the fitted concentration of half-maximal effect; % is set by controls: 0 for no effect and ±100 for the full control effect; nearly all actives have a fitted effect of over 75% in size
Target sequence (Q96KQ7 913-1193 limits assumed): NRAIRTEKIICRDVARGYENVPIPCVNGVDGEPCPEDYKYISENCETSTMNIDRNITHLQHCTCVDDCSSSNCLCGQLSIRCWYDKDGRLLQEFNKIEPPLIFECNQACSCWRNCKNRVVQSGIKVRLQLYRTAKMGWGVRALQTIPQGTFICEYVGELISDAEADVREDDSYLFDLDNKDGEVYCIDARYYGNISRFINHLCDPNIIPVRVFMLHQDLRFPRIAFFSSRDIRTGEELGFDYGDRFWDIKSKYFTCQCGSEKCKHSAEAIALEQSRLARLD
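G9a (20 nM) was preincubated 15 min with compound, then reacted 2 h at room temperature with 500 nM biotin-H3K9 peptide and 20 µM SAM. Monomethyl-H3K9 detected by AlphaScreen using anti-H3K9me1 antibody.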
HP1b chromo inh: inhibitors of HP1-beta chromodomain binding to methylated histone tails; AlphaScreen HP1-beta / biotin-H3K9me3 peptide binding; Potency, µM (highest dose often 114 µM), without a hit: top-dose activity change, negative = inhibition, most hits filed as inhibitors; 0.56% of 390,000 active; note: potency is the fitted concentration of half-maximal effect; nearly all actives have a fitted effect of over 70% in size
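Compound inhibition of the preformed complex between 50 nM HP1-beta and 50 nM biotinylated H3K9me3 peptide was read by AlphaScreen. Buffer was PBS pH 7.4 with 0.01% Tween-20. Incubations ran 30 min at room temperature, with 10 ug/mL donor/acceptor beads.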
PI5P4K alpha inh: PI5P4K alpha (human) kinase inhibition. max response, %. 1.2% of 330,000 active. PI5P4Kalpha enzyme, ADP-Glo luminescence, 60 min; hits give low values; active = max response of -50% or lower; inconclusive = between -30% and -50%; inactive = -30% or higher; note: value at the top dose of about 77 µM; % is set by controls: 0 for no effect and ±100 for the full control effect
Target sequence (P48426 whole entry, looked up): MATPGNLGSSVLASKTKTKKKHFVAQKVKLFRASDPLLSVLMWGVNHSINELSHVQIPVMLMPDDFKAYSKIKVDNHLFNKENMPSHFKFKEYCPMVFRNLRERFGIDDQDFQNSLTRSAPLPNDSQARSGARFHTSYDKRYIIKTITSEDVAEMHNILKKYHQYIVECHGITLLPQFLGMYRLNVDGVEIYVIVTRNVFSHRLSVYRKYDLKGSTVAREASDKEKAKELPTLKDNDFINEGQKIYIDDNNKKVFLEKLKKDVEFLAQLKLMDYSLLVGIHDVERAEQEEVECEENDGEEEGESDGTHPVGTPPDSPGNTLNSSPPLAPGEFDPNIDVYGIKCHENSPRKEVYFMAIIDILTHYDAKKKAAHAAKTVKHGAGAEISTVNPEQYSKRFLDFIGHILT
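Compounds were pin-transferred onto PI5P4Kalpha and substrate in HEPES pH 7.4 buffer with EGTA, CHAPS and 5% DMSO. ATP (5 microM final) started the reaction, which ran 60 minutes at room temperature before ADP-Glo detection.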
JMJD2A Tudor inh: blocks the human JMJD2A Tudor domain. AlphaScreen JMJD2A-Tudor / H3K4me3 peptide binding. Potency, µM (doses to about 114 µM), inactives show at the highest dose activity change, negative = inhibition, hits mostly inhibitors. 4.4% of 390,000 active. AID 504339; note: potency is the fitted concentration of half-maximal effect; % is set by controls: 0 for no effect and ±100 for the full control effect; nearly all actives have a fitted effect of over 50% in size
Starred values were filed as active, the others as inactive; [ ] = another dose, or the depositor's remark. Unless noted, calls come from the whole dose curve; as a rule, active = well fitted curve in the direction sought with a large enough effect; inconclusive = small, poorly fitted or top-dose-only effect, or another doubt; inactive = no such curve, though single readings can be large; an effect the other way counts as inactive or inconclusive.

`CCCSc1nc(O)c(C(c2ccc(OC)c(O)c2)c2c(O)nc(SCCC)n(C)c2=O)c(=O)n1C` gave PLK1 PBD block 9.47µM*, BAZ2B inh -8.3%, G9a inh 10µM*, HP1b chromo inh 13.8%, PI5P4K alpha inh -5.3 and JMJD2A Tudor inh -10.1%.
For CC[C@]12c3[nH]c4cc(CCC(=O)N(C)C)ccc4c3CCN1C(=O)[C@@H](CC(=O)NCCCOC)C[C@@H]2C(=O)N1CCN(C(=O)C2CC2)CC1 the results were PLK1 PBD block 21.2µM*, HP1b chromo inh 26.9%, PI5P4K alpha inh inconclusive and JMJD2A Tudor inh -35.3%.
For Cc1ccc(CCNS(=O)(=O)c2ccc(C)cc2)cc1 the results were PLK1 PBD block -1.7%, BAZ2B inh 3.0%, G9a inh 3.7%, HP1b chromo inh 51.4%, PI5P4K alpha inh 3.9 and JMJD2A Tudor inh 31.6%.
For CC(C)(C)c1ccc(C(=O)N(Cc2ccc(F)cc2)Cc2ccco2)cc1 the results were BAZ2B inh 14.8%, G9a inh inconclusive, HP1b chromo inh 69.5% and JMJD2A Tudor inh -4.7%.
For Cn1nnnc1SCc1nc2scc(-c3ccccc3)c2c(=O)[nH]1 the results were PLK1 PBD block 2.1%, BAZ2B inh -9.8%, G9a inh 3.9%, HP1b chromo inh 10.8%, PI5P4K alpha inh -19.5 and JMJD2A Tudor inh -12.6%.
Screening CCOc1ccccc1C(=O)N(Cc1ccc(N(C)C)cc1)Cc1ccco1 returned BAZ2B inh 35.5µM*, G9a inh 20µM*, HP1b chromo inh inconclusive and JMJD2A Tudor inh 25.1µM*.
For O=C(O)CSc1nnnn1C1CCCCC1 the results were PLK1 PBD block 15µM*, BAZ2B inh 5.3%, G9a inh 14.8%[0.501 µM], HP1b chromo inh 4.7%, PI5P4K alpha inh inconclusive and JMJD2A Tudor inh 28.2µM*.
`S=C(Nc1ccccc1)c1nc2ccccc2s1` gave PLK1 PBD block -12.2%, BAZ2B inh -37.9%, G9a inh inconclusive, HP1b chromo inh inconclusive, PI5P4K alpha inh 18.8 and JMJD2A Tudor inh 39.8µM*.
Screening CC(=N\NC(=O)c1ccc([N+](=O)[O-])cc1)/C(=N/O)C(=O)Nc1ccccc1 returned PLK1 PBD block 1.3%, BAZ2B inh 50.1µM*, HP1b chromo inh 32.9%, PI5P4K alpha inh -7.4 and JMJD2A Tudor inh -10.9%.
For S=C(Nc1ccccc1)N1CCn2cccc2C1c1cccnc1 (stereo not drawn) the results were PLK1 PBD block -1.5%, BAZ2B inh -38.9%, G9a inh inconclusive, HP1b chromo inh -11.5%, PI5P4K alpha inh 3.9 and JMJD2A Tudor inh inconclusive.
Screening Cc1ccccc1C1c2[nH]c3ccccc3c2CCN1C(=O)c1ccc(=O)n(C)n1 (stereo not drawn) returned PLK1 PBD block -1.5%, BAZ2B inh 10µM*, G9a inh -24.8%[59 µM], HP1b chromo inh -2.8%, PI5P4K alpha inh -0.9 and JMJD2A Tudor inh inconclusive.
For COC(=O)C1=C(C)N(C)C(=O)NC1c1ccc(O)c(OC)c1 (stereo not drawn) the results were PLK1 PBD block 4.5%, BAZ2B inh -5.4%, G9a inh -9.6%[59 µM], HP1b chromo inh 20.4%, PI5P4K alpha inh -0.9 and JMJD2A Tudor inh -24.8%.
Screening Cc1cc2c(s1)c1cnn(Cc3c(F)ccc(Cl)c3F)c(=O)c1n2C returned JMJD2A Tudor inh -30.1%.
Screening COc1ccc(N(CC(=O)N/N=C/c2ccc3c(c2)OCO3)S(=O)(=O)c2ccc(NC(C)=O)cc2)cc1 returned PLK1 PBD block 26.7µM*, BAZ2B inh 0.7%, G9a inh 7.6%, HP1b chromo inh inconclusive, PI5P4K alpha inh -20.6 and JMJD2A Tudor inh inconclusive.
Screening CCCS(=O)(=O)Nc1ccc(Nc2c3ccccc3nc3ccccc23)c(OC)c1 returned PLK1 PBD block -0.1%, HP1b chromo inh inconclusive, PI5P4K alpha inh -0.4 and JMJD2A Tudor inh 39.8µM*.
For NNc1nc(NCc2ccccc2)nc(N2CCOCC2)n1 the results were PLK1 PBD block -2.7%, BAZ2B inh 79.4µM*, G9a inh 1.8%[59 µM], HP1b chromo inh 25.7%, PI5P4K alpha inh 16.0 and JMJD2A Tudor inh inconclusive.
`COc1ccc2c(c1)[C@H]1[C@H](CO2)[C@H](c2ccccc2)[C@]2(C)C(=O)N(CC3CCCO3)CC(=O)N12` (stereo partly drawn) gave PLK1 PBD block -3.5%, BAZ2B inh -16.6%, G9a inh 0.1%[0.501 µM], HP1b chromo inh 32.0%, PI5P4K alpha inh -0.7 and JMJD2A Tudor inh -17.9%.
Screening CCN(CC)c1ccc(/C=N/Nc2nn[nH]n2)cc1 returned PLK1 PBD block -1.2%, BAZ2B inh inconclusive, G9a inh inconclusive, HP1b chromo inh 28.4%, PI5P4K alpha inh -0.2 and JMJD2A Tudor inh -19.3%.
Screening O=C(c1ccccc1F)N1CCN(CC2CC3C=CC2C3)CC1 (stereo not drawn) returned PLK1 PBD block -0.5%, BAZ2B inh 56.2µM*, G9a inh inconclusive, HP1b chromo inh inconclusive, PI5P4K alpha inh 1.0 and JMJD2A Tudor inh 3.98µM*.
CC1Cc2ccccc2N1Cc1nc2cc(Cl)ccc2c(=O)[nH]1 (stereo not drawn) was read as PLK1 PBD block -12.2%, BAZ2B inh inconclusive, G9a inh inconclusive, HP1b chromo inh 2.7%, PI5P4K alpha inh inconclusive and JMJD2A Tudor inh inconclusive.
Screening CCC(=O)OCC(=O)[C@@]1(OC(=O)CC)[C@@H](C)C[C@@H]2[C@H]3CCC4=CC(=O)C=C[C@]4(C)[C@@]3(F)[C@@H](O)C[C@@]21C returned G9a inh 2.1%[59 µM].
Screening O=C(N/N=C/c1ccc(Cl)cc1Cl)c1ccc2nc[nH]c2c1 returned PLK1 PBD block -13.6%, BAZ2B inh -32.6%, G9a inh 70.8µM*, HP1b chromo inh 26.4%, PI5P4K alpha inh -10.7 and JMJD2A Tudor inh 7.4%.
For COc1ccc(-c2nc(CSCC(=O)NCCc3ccc(C)cc3)c(C)o2)cc1OC the results were BAZ2B inh inconclusive, G9a inh inconclusive, HP1b chromo inh 28.2% and JMJD2A Tudor inh -29.6%.
Screening CC(=O)N1N=C(c2cccc([N+](=O)[O-])c2)OC1c1ccc(Br)cc1 (stereo not drawn) returned PLK1 PBD block 0.7%, BAZ2B inh inconclusive, G9a inh 44.7µM*, HP1b chromo inh -10.9%, PI5P4K alpha inh 0.1 and JMJD2A Tudor inh inconclusive.
COc1cccc(CNC(=O)Cn2nc(C)c([N+](=O)[O-])c2C)c1 was read as PLK1 PBD block -5.4%, BAZ2B inh 0.5%, G9a inh -94.9%, HP1b chromo inh 20.0%, PI5P4K alpha inh 7.3 and JMJD2A Tudor inh -15.3%.
Screening CC(=O)NCc1ccc(S(=O)(=O)NC(C)CCc2ccccc2)cc1 (stereo not drawn) returned PLK1 PBD block -2.9%, BAZ2B inh 0.3%, G9a inh 12.2%, HP1b chromo inh 12.4%, PI5P4K alpha inh -7.1 and JMJD2A Tudor inh 2.1%.
`Cc1ccc(N2CCN(c3ncccc3[N+](=O)[O-])CC2)c(C)c1` gave PLK1 PBD block -2.5%, BAZ2B inh 28.2µM*, G9a inh 17.8µM*, HP1b chromo inh inconclusive, PI5P4K alpha inh 18.9 and JMJD2A Tudor inh 39.8µM*.
Brc1ccccc1OCCCCn1cnc2ccccc21 was read as PLK1 PBD block -11.2%, BAZ2B inh -23.0%, G9a inh 1.7%[12.7 µM], HP1b chromo inh 26.1%, PI5P4K alpha inh 17.3 and JMJD2A Tudor inh -6.9%.
